# Test results taken from PubChem BioAssay (NCATS).
# “And” between values parts separate entries of the source, which are not always exact repeats. Equal entries are not always repeated. Inconclusive results are not listed. A call without a number means that no potency is given here. Some compounds were tested as several samples or in several runs, with calls that do not always agree. The source made the active and inactive calls. The call rests on the fitted dose curve; in most records, active means well fitted curve in the direction sought with a large enough effect; inconclusive means small, poorly fitted or top-dose-only effect, or another doubt; inactive means no such curve, though single readings can be large; an effect the other way counts as inactive or inconclusive.
# Tests used:
# [1] = target: Cytochrome P450 3A7 (Homo sapiens) (UniProt P24462); test: Cytochrome P450 family 3 subfamily A member 7 (CYP3A7) small molecule antagonists: luciferase biochemical qHTS assay (AID 1963596); further: nearly all actives have a fitted effect of over 40% in size
# Method in brief: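 Recombinant CYP3A7 P450-Glo luminescent assay: enzyme-proluciferin substrate mix preincubated with compound 10 min at room temperature, reaction started with NADPH regeneration system for 1 h. Luciferin detected by luminescence; ketoconazole as positive control.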
# [2] = Viability qHTS for spleen associated tyrosine kinase inhibitor (SYKi) naive MV4-11 cells (AID 1963823); further: nearly all actives have a fitted effect of over 40% in size; further: potency means the concentration at half of the fitted maximal effect
# Method in brief: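 CellTiter-Glo luminescence, 10 min room-temperature incubation, gave viability. Cells: naive MV4-11 (500/well), treated 72 hr at 37 C, 5% CO2.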
# [3] = Viability qHTS for spleen associated tyrosine kinase inhibitor (SYKi) drug resistant MV4-11 cells (AID 1963824); further: nearly all actives have a fitted effect of over 35% in size; further: potency means the concentration at half of the fitted maximal effect
# Method in brief: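 CellTiter-Glo luminescence, read 10 min after reagent addition, reports viability after a 72 hr compound exposure. Cells are an MV4-11 line made resistant to SYK inhibition, seeded at 500 per well onto compound-containing plates.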
# [4] = Quantitative highthroughput screen to assess conditional lethalithy of P12 Ichikawa cells grown in Human Plasma-Like Medium with dialyzed fetal bovine serum (HPLM+ds) (AID 1963879); details: Potency: viability; further: nearly all actives have a fitted effect of over 35% in size; further: potency means the concentration at half of the fitted maximal effect; on Viability: series mostly up to about 46 µM
# Method in brief: (§1)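 Each medium arm—HPLM with 10% dialyzed FBS, or RPMI1640 with 5 mM glucose and 10% untreated or dialyzed FBS—was screened against an 11-point, 3-fold compound titration for 48 h at 37 °C, with CellTiter-Glo luminescence as endpoint.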
# [5] = Quantitative highthroughput screen to assess conditional lethalithy of SEM cells grown in RPMI1640 with unreated serum (RPMI+s) (AID 1963883); further: nearly all actives have a fitted effect of over 35% in size; further: potency means the concentration at half of the fitted maximal effect
# Method in brief: as §1
# [6] = Cellular viability qHTS for adrenocortical cancer (ACC) cell line NCI-H295R (AID 1963990); further: nearly all actives have a fitted effect of over 60% in size; further: potency means the concentration at half of the fitted maximal effect
# Method in brief: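 Viability of NCI-H295R after 48 h of treatment (final up to 46 uM) measured through cellular ATP luminescence.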
# [7] = Quantitative highthroughput screen to assess conditional lethalithy of NOMO1 cells grown in Human Plasma-Like Medium with dialyzed fetal bovine serum (HPLM+ds) (AID 1963878); further: nearly all actives have a fitted effect of over 35% in size; further: potency means the concentration at half of the fitted maximal effect
# Method in brief: as §1
# [8] = Cellular viability qHTS for adrenocortical cancer (ACC) cell line SW-13 (AID 1963989); details: SW-13 ACC cells viability, CellTiter-Glo, 48 h; activity (max response): stronger effect = lower value; further: nearly all actives have a fitted effect of over 65% in size; further: potency means the concentration at half of the fitted maximal effect;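 on activity (max response): cells grown in serum-free medium with ITS supplement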
# Method in brief: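 Here, serum-free SW-13 cultures were dosed up to 46 uM. Following 48 h, ATP-dependent luminescence (CellTiter-Glo) reported viable cells, and logistic modeling produced IC50 values.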
# [9] = Quantitative highthroughput screen to assess conditional lethalithy of NOMO1 cells grown in RPMI1640 with untreated serum (RPMI+s) (AID 1963876); further: nearly all actives have a fitted effect of over 35% in size; further: potency means the concentration at half of the fitted maximal effect
# Method in brief: as §1
# [10] = Quantitative highthroughput screen to assess conditional lethalithy of P12 Ichikawa cells grown in RPMI1640 with dialyzed fetal bovine serum (RPMI+ds) (AID 1963880); details: Potency: P12-Ichikawa viability; further: nearly all actives have a fitted effect of over 35% in size; further: potency means the concentration at half of the fitted maximal effect
# Method in brief: as §1
# [11] = Quantitative highthroughput screen to assess conditional lethalithy of P12 Ichikawa cells grown in RPMI1640 with untreated serum (RPMI+s) (AID 1963881); details: Potency: viability; further: nearly all actives have a fitted effect of over 35% in size; further: potency means the concentration at half of the fitted maximal effect; on Viability: series mostly up to about 46 µM
# Method in brief: as §1
# [12] = Quantitative highthroughput screen to assess conditional lethalithy of SEM cells grown in RPMI1640 with dialyzed fetal bovine serum (RPMI+ds) (AID 1963884); further: nearly all actives have a fitted effect of over 35% in size; further: potency means the concentration at half of the fitted maximal effect; on Viability: series mostly up to about 46 µM
# Method in brief: as §1
# [13] = Quantitative highthroughput screen to assess conditional lethalithy of SEM cells grown in Human Plasma-Like Medium with dialyzed fetal bovine serum (HPLM+ds) (AID 1963882); further: nearly all actives have a fitted effect of over 35% in size; further: potency means the concentration at half of the fitted maximal effect; on Viability: series mostly up to about 46 µM
# Method in brief: as §1
# [14] = Quantitative highthroughput screen to assess conditional lethalithy of NOMO1 cells grown in RPMI1640 with dialyzed fetal bovine serum (RPMI+ds) (AID 1963877); further: nearly all actives have a fitted effect of over 30% in size; further: potency means the concentration at half of the fitted maximal effect; on Viability: series mostly up to about 46 µM
# Method in brief: as §1
# Cytochrome P450 3A7 (Homo sapiens), sequence (P24462 whole entry, looked up): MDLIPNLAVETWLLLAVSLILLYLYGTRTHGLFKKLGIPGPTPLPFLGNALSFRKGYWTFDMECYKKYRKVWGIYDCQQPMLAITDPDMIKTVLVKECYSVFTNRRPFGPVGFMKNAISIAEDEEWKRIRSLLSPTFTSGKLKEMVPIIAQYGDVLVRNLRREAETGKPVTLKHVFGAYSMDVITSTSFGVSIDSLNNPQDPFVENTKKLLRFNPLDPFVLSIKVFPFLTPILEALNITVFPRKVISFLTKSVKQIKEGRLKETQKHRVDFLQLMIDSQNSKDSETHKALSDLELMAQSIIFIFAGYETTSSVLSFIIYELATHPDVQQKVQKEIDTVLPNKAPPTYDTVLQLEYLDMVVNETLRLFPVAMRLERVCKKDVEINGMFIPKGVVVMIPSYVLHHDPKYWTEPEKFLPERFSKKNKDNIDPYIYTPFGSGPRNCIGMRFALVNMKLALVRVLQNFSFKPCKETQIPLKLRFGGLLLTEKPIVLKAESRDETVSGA
Compound,Potency [1],Potency [2],Potency [3],Potency [4],Potency [5],Potency [6],Potency [7],activity (max response) [8],Potency [9],Potency [10],Potency [8],Potency [11],Potency [12],Potency [13],Potency [14]
COc1c(OCCCN2CCOCC2)ccc2c3n(c(=NC(=O)c4cnc(N)nc4)nc12)CCN3,inactive,47.3 nM (active) and 53.9 nM (active),37.6 nM (active) and 241 nM (active),0.182 µM (active),2.04 µM (active),237 nM (active),–,–,–,–,–,–,–,–,–
CN(C)C(=O)COC(=O)Cc1ccc(OC(=O)c2ccc(N=C(N)N)cc2)cc1,inactive,inactive,inactive and 7.42 µM (active),–,–,inactive,20.9 µM (active),3.47% (inactive) and -2% (inactive),–,–,–,–,–,–,–
Cc1nc2ccc(CN(C)c3ccc(C(=O)N[C@@H](CCC(=O)O)C(=O)O)s3)cc2c(=O)[nH]1,inactive,6.6 nM (active),0.0074 µM (active),–,inactive,inactive,–,–,0.418 µM (active),–,–,–,–,–,–
COC(=O)Nc1nc2ccc(S(=O)c3ccccc3)cc2[nH]1 (centres undefined),inactive,16.6 µM (active) and 841 nM (active),14.8 µM (active) and 668 nM (active),7.43 µM (active),–,4.47 µM (active) and 259 nM (active),–,–,–,inactive,8.91 µM (active) and 259 nM (active),–,–,–,–
COc1cccc2c1CCCC2CCCN1CCN(C2CCCCC2)CC1 (centres undefined),inactive,16600 nM (active),10.5 µM (active),–,–,–,–,–,20.9 µM (active),–,22.4 µM (active),–,–,–,–
Cc1cc(C(C)(C)C)cc(C)c1CC1=NCCN1,inactive,3720 nM (active),5.25 µM (active),inactive,inactive,inactive,–,-1.59% (inactive) and -10.9% (inactive),–,inactive,–,inactive,inactive,–,–
CC(C[N+](C)(C)C)OC(N)=O (centres undefined),inactive,inactive,inactive,inactive,inactive,inactive,–,2.28% (inactive) and -2.17% (inactive),inactive,inactive,–,inactive,inactive,inactive,–
CCN1CCCC1CNC(=O)c1cc(S(=O)(=O)CC)c(N)cc1OC (centres undefined),inactive,inactive,inactive,inactive,inactive,inactive,–,7.57% (inactive) and -4.85% (inactive),–,inactive,–,inactive,inactive,inactive,inactive
Cc1coc2c1C(=O)C(=O)c1c-2ccc2c1CCCC2(C)C,inactive,1860 nM (active),1.86 µM (active),–,inactive,–,inactive,2.82% (inactive),inactive,inactive,–,inactive,inactive,inactive,–
CCn1cc(C(=O)O)c(=O)c2cc(F)c(N3CCNCC3)nc21,inactive,33.5 nM (active),2.66 µM (active),inactive,inactive,inactive,–,4.85% (inactive),–,inactive,–,inactive,inactive,inactive,–
CC1(C)[C@H](C(=O)O)N2C(=O)C[C@H]2S1(=O)=O,inactive,inactive,inactive,inactive,inactive,inactive,–,9.85% (inactive),8.33 µM (active),inactive,–,inactive,inactive,–,–
COc1nc(C)nc(Cl)c1NC1=NCCN1,inactive,inactive,inactive,inactive,inactive,inactive,–,-1.64% (inactive),inactive,inactive,–,inactive,–,inactive,–
COC(=O)Nc1nc2ccc(C(=O)c3ccccc3)cc2[nH]1,inactive,332 nM (active),596 nM (active) and 372 nM (active),1.05 µM (active),–,103 nM (active) and 141 nM (active),–,–,3.32 µM (active),1.87 µM (active),130 nM (active) and 316 nM (active),0.332 µM (active),–,–,–
C[C@@H](N)c1ccc(C(=O)Nc2ccnc3[nH]ccc23)cc1,inactive,4170 nM (active),10.3 µM (active),–,–,–,–,–,–,inactive,25.1 µM (active),–,–,–,18.7 µM (active)
CO[C@@H]1COCC[C@@H]1N[C@@H]1CC[C@@](C(=O)N2CCc3ncc(C(F)(F)F)cc3C2)(C(C)C)C1,inactive,inactive,inactive,–,–,inactive,–,-5.19% (inactive),–,–,–,–,–,–,inactive
CS(=O)(=O)N1CCc2c(-c3cnc(N)nc3)nc(N3CCOCC3)nc21,inactive,1860 nM (active),4.17 µM (active),inactive,4.69 µM (active),708 nM (active),–,–,8.33 µM (active),–,–,–,–,–,–
Cc1ccc(S(=O)(=O)NC(=O)NN2CC3CCCC3C2)cc1 (centres undefined),inactive,inactive,inactive,5.9 µM (active),4.18 µM (active),inactive,–,–,–,2.96 µM (active),–,4.18 µM (active),2.96 µM (active),5.9 µM (active),–
Nc1nc2c(ncn2COCCO)c(=O)[nH]1,inactive,inactive,inactive,inactive,–,inactive,–,–,inactive,inactive,–,inactive,–,–,–

Compound,Potency [1],Potency [2],Potency [3],Potency [4],Potency [5],Potency [6],Potency [7],activity (max response) [8],Potency [9],Potency [10],Potency [8],Potency [11],Potency [12],Potency [13],Potency [14]
COC(=O)Nc1nc2ccc(C(=O)c3cccs3)cc2[nH]1,inactive,106 nM (active),42.2 nM (active) and 118 nM (active),0.0187 µM (active),–,9.2 nM (active) and 158 nM (active),–,–,–,–,8.2 nM (active) and 126 nM (active),–,–,–,–
COc1c(O)cc2c(c1O)[C@@H]1O[C@H](CO)[C@@H](O)[C@H](O)[C@H]1OC2=O,inactive,inactive,inactive,16.6 µM (active),10.5 µM (active),–,14.8 µM (active),–,–,–,–,–,18.7 µM (active),20.9 µM (active),–
Cc1cn([C@@H]2C[C@@H](O)[C@H](CO)O2)c(=O)[nH]c1=O,inactive,inactive,inactive,23.5 µM (active),–,inactive,–,-17.5% (inactive),inactive,23.5 µM (active),–,26.4 µM (active),–,–,–
Cn1c(=O)c2c(ncn2CC(O)CO)n(C)c1=O (centres undefined),inactive,inactive,inactive,inactive,inactive,inactive,inactive,9.53% (inactive) and 9.36% (inactive),–,inactive,–,inactive,inactive,inactive,–
NCCOc1cc(C(=O)Nc2cc(OCCN)c3ccccc3n2)nc(C(=O)Nc2cc(OCCN)c3ccccc3n2)c1,inactive,1.3 µM (active) and 1.66 µM (active),2.59 µM (active) and 3.72 µM (active),–,–,–,inactive,–,–,–,–,–,–,–,–
Cn1c(NCCN(CCO)CCCc2ccc([N+](=O)[O-])cc2)cc(=O)n(C)c1=O,inactive,inactive,inactive,–,–,–,–,5.91% (inactive) and 4.46% (inactive),inactive,–,–,–,–,–,–
CCCn1c(=O)c2[nH]c(-c3cnn(Cc4cccc(C(F)(F)F)c4)c3)nc2n(CC)c1=O,inactive,inactive,inactive,inactive,inactive,inactive,–,6% (inactive),6.62 µM (active),4.18 µM (active),–,0.418 µM (active),inactive,–,–
Cc1cn([C@@H]2O[C@H](CO)[C@@H](O)[C@H]2F)c(=O)[nH]c1=O,inactive,inactive,inactive,inactive,inactive,inactive,inactive,7.23% (inactive),–,–,–,–,inactive,–,–
C=CC(=O)Nc1cc2c(Nc3ccc(F)c(Cl)c3)ncnc2cc1OCCCN1CCOCC1,inactive,596 nM (active) and 742 nM (active),944 nM (active) and 742 nM (active),–,–,1.46 µM (active) and 6.31 µM (active),–,–,–,inactive,–,5.26 µM (active),–,–,2.96 µM (active)
NC1=N[C@H]2[C@H](CS[C@H]2CCCCC(=O)O)N1,inactive,inactive,inactive,inactive,inactive,inactive,–,13% (inactive),inactive,inactive,–,inactive,inactive,inactive,–
CCCOc1ccc2nc(NC(=O)OC)[nH]c2c1,inactive,263 nM (active),184 nM (active) and 332 nM (active),0.0418 µM (active),0.0148 µM (active),355 nM (active),–,–,–,–,0.251 µM (active),0.0418 µM (active),0.0209 µM (active),–,–
O=C(Cc1ccc(-c2ccc(OCCN3CCOCC3)cc2)cn1)NCc1ccccc1,inactive,231 nM (active) and 93.4 nM (active),206 nM (active) and 105 nM (active),0.0332 µM (active),0.0264 µM (active),–,–,–,–,0.0372 µM (active),0.199 µM (active),0.0372 µM (active),–,0.0264 µM (active),–
CCCC(CCC)C(=O)O,inactive,inactive,inactive,inactive,inactive,inactive,–,6.17% (inactive) and -13.6% (inactive),inactive,inactive,–,inactive,inactive,inactive,–
Nc1ccn([C@H]2CC[C@@H](CO)O2)c(=O)n1,inactive,inactive,inactive,–,–,inactive,23.5 µM (active),0.291% (inactive),–,–,–,–,7.43 µM (active),–,–
Fc1cc(-c2cccc3ncc(-c4cnn(C5CCNCC5)c4)nc23)cc(F)c1CN1CCOCC1,inactive,259 nM (active) and 372 nM (active),731 nM (active) and 833 nM (active),–,2.64 µM (active),6310 nM (active),3.32 µM (active),–,8.33 µM (active),16.6 µM (active),25.1 µM (active),–,–,4.69 µM (active),–
CN(C)CCOC(c1ccccc1)c1ccccc1,inactive,inactive,inactive,–,inactive,inactive,inactive,0.185% (inactive) and 9.44% (inactive),–,–,–,inactive,inactive,inactive,–
CCC(C)(Oc1ccc(C2(c3ccc(OC(C)(CC)C(=O)O)cc3)CCCCC2)cc1)C(=O)O (centres undefined),inactive,inactive,inactive,–,inactive,–,inactive,-4.64% (inactive) and -4.83% (inactive),–,inactive,–,–,inactive,inactive,inactive
